# In PubChem BioAssay (NCATS):
# Unmarked numbers belong to inactive results. Inconclusive results are not listed. Entries that show only a call come without a potency. Active and inactive are the calls of the source. Unless noted, calls follow the shape of the dose curve; as a rule, active = well fitted curve in the direction sought with a large enough effect; inconclusive = small, poorly fitted or top-dose-only effect, or another doubt; inactive = no such curve, though single readings can be large; an effect the other way counts as inactive or inconclusive.
# How the values were obtained:
# [1] = biological target: Guanine nucleotide-binding protein G(i) subunit alpha-1 (Homo sapiens) (UniProt P63096); assay: qHTS Assay for Inhibitors of RGS12 GoLoco Motif Activity (Green Fluorophore) (AID 879);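 also: negative values mean loss of peptide binding seen as reduced polarization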
# Procedure, shortened: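 A drop in FITC polarization marked displacement of the FITC-tagged RGS12 GoLoco peptide (10 nM) from Gαi1 (50 nM). Compounds were incubated 10 min at room temperature in Tris pH 7.5 buffer containing 150 mM NaCl, 0.1 mM GDP and 0.05% NP40; unlabeled peptide titration served as control.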
# [2] = biological target: Muscarinic acetylcholine receptor M1 (Rattus norvegicus) (UniProt P08482); assay: qHTS Assay for Antagonists of Acetylcholine Muscarinic M1 Receptor: Measurement of IP-One Response (AID 944); also: nearly all actives have a fitted effect of over 75% in size
# Procedure, shortened: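 Antagonism was measured as loss of carbachol-driven (EC80) IP1 accumulation in CHO cells carrying rat M1, using a homogeneous IP-One TR-FRET kit read at 620 and 665 nm.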
# [3] = biological target: Pyruvate kinase (Leishmania mexicana) (UniProt Q27686); assay: qHTS Validation Assay for Inhibitors of Leishmania Mexicana Pyruvate Kinase (AID 945)
# Procedure, shortened: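 Substrate mix (0.5 mM PEP, 0.1 mM ADP, 7 mM MgCl2, 50 mM KCl, pH 7.2 imidazole) received compound by pin tool, then 0.2 nM LmPYK E451W. After 1 h at room temperature, PKLight was added and luminescence measured.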
# [4] = biological target: Pyruvate kinase PKM (Homo sapiens) (UniProt P14618); assay: qHTS Assay for Activators of Human Muscle Pyruvate Kinase (AID 954; active = well fitted curve in the direction sought with a large enough effect, not every such curve was filed as active)
# Procedure, shortened: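 Compound pinned into substrate mix (0.5 mM PEP, 0.1 mM ADP), then 0.1 nM PKM2 added; 1 h, RT. Stop/detection luciferase reagent added, luminescence read. Normalized to no-inhibition and no-enzyme or reference-inhibitor controls.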
# [5] = biological target: alpha-glucosidase (Oryza sativa, rice) (UniProt Q653V4); assay: Counterscreen for Glucocerebrosidase Inhibitors: qHTS Assay for Rice alpha-Glucosidase at pH 5.0 (AID 997)
# Procedure, shortened: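 Endpoint fluorogenic assay at pH 5.0: compounds (0.7 nM to 77 uM) titrated against 4 nM rice enzyme and 400 uM 4-MU-alpha-glucoside for 20 min at room temperature; NaOH/glycine stop, read ex 365/em 440 nm, Hill-fitted AC50.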
# [6] = Quantitative high throughput screen for delayed death inhibitors of the malarial parasite plastid, 48 hour incubation (AID 488752); also: potency is read from the fitted curve at half-maximal effect; nearly all actives have a fitted effect of over 65% in size
# Procedure, shortened: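 Cultures: infected erythrocytes at final 2% hematocrit and 0.1% parasitemia in Albumax-supplemented RPMI. Parasites express integrated firefly luciferase. Incubation with compound lasts 48 h before luminescent detection of remaining reporter activity.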
# [7] = biological target: Thyrotropin receptor (Homo sapiens) (UniProt P16473); assay: qHTS Assay for Antagonists of the Thyroid Stimulating Hormone Receptor (AID 488980); also: series mostly up to about 58 µM
# Procedure, shortened: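 Inhibition of TSH-stimulated cAMP accumulation was quantified by homogeneous time-resolved FRET in TSHR-transfected HEK293 cells. Agonist: TSH, 4 nM final (EC80).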
# [8] = biological target: Thyrotropin-releasing hormone receptor (Homo sapiens) (UniProt P34981); assay: qHTS for Small Molecule Agonists and Allosteric Enhancers of Human TRH Receptor: Validation Screen for Agonists (AID 493127;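 active = calcium activation more than 3 SD above the typical response in the agonist read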;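 also: intracellular calcium rise by fluo-8 fluorescence before TRH EC20 addition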); settings: TRH receptor agonist cell assay; at 2 µM; active compounds read high
# Procedure, shortened: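 Kinetic fluorescence assay of agonist-induced calcium release: overnight-plated TRHR cells, room-temperature fluo-8 loading, baseline then compound addition with per-second reads.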
# [9] = biological target: Galactokinase (Homo sapiens) (UniProt P51570); assay: qHTS Validation Assay for Inhibitors of Human Galactokinase (GALK) (AID 493189)
# Procedure, shortened: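 Enzyme activity is inferred from ATP consumption: human GALK phosphorylates galactose (100 uM) using 35 uM ATP for 1 h at room temperature, and luciferase-based Kinase-Glo Plus reports unconsumed ATP.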
# Sequence of Pyruvate kinase PKM (Homo sapiens) (P14618 whole entry, looked up): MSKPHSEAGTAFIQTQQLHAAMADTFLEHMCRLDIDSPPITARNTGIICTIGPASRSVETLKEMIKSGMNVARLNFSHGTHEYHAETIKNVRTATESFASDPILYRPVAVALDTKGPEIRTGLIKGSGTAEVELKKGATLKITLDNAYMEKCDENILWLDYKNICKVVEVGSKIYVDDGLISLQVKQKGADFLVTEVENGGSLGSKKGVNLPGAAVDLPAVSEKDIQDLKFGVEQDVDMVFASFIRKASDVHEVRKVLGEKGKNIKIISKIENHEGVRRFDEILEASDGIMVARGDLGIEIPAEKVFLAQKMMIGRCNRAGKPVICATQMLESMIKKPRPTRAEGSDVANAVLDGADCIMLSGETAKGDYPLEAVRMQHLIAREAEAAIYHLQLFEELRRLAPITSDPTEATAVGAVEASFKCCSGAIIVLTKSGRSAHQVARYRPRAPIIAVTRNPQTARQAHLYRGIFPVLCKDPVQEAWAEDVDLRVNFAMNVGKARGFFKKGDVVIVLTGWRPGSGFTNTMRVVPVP
# Sequence of Pyruvate kinase (Leishmania mexicana) (Q27686 2-499 E452W): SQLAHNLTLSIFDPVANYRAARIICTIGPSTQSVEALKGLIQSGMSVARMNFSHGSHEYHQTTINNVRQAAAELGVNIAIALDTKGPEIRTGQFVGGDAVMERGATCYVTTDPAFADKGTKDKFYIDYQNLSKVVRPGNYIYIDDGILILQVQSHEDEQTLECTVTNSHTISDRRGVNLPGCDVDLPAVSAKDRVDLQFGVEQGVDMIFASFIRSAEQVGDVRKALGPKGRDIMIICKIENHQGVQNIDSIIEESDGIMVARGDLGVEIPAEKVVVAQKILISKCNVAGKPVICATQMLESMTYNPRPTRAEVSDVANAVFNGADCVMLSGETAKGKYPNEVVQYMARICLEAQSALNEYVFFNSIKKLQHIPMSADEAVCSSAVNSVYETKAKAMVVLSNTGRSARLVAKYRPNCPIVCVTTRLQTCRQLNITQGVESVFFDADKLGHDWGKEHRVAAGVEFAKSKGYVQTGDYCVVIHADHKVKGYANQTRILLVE
# Sequence of Guanine nucleotide-binding protein G(i) subunit alpha-1 (Homo sapiens) (P63096 whole entry, looked up): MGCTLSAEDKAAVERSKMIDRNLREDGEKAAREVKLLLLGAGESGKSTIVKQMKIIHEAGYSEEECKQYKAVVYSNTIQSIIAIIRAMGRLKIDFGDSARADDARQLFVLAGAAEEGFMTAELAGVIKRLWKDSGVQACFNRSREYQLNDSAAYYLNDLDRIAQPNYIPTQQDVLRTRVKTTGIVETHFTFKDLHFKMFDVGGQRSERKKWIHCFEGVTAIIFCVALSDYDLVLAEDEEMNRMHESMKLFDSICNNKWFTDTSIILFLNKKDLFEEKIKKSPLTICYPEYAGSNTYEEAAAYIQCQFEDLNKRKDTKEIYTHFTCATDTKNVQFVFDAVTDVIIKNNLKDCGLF
# Sequence of Thyrotropin-releasing hormone receptor (Homo sapiens) (P34981 whole entry, looked up): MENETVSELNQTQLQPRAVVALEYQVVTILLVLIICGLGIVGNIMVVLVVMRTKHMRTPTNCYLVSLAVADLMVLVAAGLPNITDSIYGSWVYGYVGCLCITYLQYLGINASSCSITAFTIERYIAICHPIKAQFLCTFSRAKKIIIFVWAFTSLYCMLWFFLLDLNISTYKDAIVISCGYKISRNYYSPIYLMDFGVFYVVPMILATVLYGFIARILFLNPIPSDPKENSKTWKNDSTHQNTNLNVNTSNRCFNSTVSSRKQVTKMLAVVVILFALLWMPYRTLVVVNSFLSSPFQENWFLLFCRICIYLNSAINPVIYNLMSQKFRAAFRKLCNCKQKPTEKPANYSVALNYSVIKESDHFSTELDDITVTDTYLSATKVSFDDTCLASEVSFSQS
# Sequence of Thyrotropin receptor (Homo sapiens) (P16473 whole entry, looked up): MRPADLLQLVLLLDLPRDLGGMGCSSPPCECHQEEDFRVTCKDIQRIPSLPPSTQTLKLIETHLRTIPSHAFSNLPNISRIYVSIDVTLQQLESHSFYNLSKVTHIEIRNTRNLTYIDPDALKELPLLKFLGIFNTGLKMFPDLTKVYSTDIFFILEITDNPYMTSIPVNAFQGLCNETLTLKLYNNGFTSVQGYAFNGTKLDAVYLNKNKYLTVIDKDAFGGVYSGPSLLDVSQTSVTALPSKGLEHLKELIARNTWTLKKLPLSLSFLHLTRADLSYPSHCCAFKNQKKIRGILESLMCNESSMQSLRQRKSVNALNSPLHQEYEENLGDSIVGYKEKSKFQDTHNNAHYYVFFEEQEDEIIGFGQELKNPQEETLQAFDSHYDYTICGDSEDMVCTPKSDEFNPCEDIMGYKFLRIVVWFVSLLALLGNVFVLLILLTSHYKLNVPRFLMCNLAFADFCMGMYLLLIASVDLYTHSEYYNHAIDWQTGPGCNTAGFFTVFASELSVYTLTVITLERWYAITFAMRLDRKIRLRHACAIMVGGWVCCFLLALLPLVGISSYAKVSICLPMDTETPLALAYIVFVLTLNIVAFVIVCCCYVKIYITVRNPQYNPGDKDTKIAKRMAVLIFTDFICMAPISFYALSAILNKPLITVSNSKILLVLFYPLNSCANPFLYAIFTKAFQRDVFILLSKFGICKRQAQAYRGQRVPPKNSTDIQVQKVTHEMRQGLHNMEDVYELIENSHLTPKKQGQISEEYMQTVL
# Sequence of Galactokinase (Homo sapiens) (P51570 whole entry, looked up): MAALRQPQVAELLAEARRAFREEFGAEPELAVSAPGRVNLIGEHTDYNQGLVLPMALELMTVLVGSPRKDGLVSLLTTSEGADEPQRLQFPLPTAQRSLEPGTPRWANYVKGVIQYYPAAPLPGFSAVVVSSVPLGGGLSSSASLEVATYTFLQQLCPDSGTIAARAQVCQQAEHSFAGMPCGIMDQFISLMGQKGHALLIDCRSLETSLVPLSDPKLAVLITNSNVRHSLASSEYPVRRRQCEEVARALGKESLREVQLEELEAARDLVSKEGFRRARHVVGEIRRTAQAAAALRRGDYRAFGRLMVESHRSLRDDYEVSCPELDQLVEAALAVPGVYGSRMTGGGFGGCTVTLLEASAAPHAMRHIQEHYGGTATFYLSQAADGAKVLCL
# Sequence of Muscarinic acetylcholine receptor M1 (Rattus norvegicus) (P08482 whole entry, looked up): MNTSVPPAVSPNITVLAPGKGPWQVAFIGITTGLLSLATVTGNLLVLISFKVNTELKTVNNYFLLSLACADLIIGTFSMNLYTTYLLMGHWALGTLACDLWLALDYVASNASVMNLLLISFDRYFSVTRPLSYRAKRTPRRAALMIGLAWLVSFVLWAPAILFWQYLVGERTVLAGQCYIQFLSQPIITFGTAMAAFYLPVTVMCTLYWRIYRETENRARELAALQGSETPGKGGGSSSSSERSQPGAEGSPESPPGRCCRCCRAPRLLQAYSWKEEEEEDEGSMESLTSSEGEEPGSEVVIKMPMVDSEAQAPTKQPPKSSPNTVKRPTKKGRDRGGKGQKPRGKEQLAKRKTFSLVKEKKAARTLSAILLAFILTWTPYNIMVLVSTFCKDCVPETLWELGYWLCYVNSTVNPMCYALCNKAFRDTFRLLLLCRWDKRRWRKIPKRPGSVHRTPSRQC
compound,measurement,setting,value
CCCNC[C@H](O)COc1ccccc1C(=O)CCc1ccccc1,outcome,[1],inactive
same,Potency,[2],inactive
same,Potency,[3],inactive
same,outcome,[4],inactive
same,outcome,[5],inactive
same,Potency,[6],2080 nM (active)
same,outcome,[7],inactive
same,activation,[8],3.19%
same,outcome,[9],inactive
